Hits are enriched below; roughly 5.9% of the tested compounds scored in any of these assays.
Gal4-VP16 FLuc – VP16 counterscreen qHTS for inhibitors of ROR gamma transcriptional activity | 310,000 compounds, 3.5% hits | Drosophila S2 Gal4-VP16 UAS-luciferase, luminescence, 20 h | AID 2546, 2010 | Potency, µM (top dose mostly 53.6 µM), inactives show top-dose activity, negative = inhibition, usual class: inhibitors;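 further: Gal4-VP16 expression switched on by copper sulfate through the metallothionein promoter; on the % scale 0 is the no-effect control and ±100 the full control effect; nearly all actives have a fitted effect of over 50% in size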
HEK293 tox – qHTS of GLP-1 Receptor Inverse Agonists: Cytotox Screen; Potency, µM (doses to about 38.3 µM), without a hit: at the highest dose activity change, negative = inhibition, usual class: inhibitors; HEK293 cAMP-luciferase reporter cells, luminescence, 24 h; 410,000 compounds, 0.13% hits;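 further: loss of luciferase light is scored as toxicity; on the % scale 0 is the no-effect control and ±100 the full control effect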
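Step one: seed cells (200 cells/uL, DMEM with 10% Nu serum, 1% pen-strep). Step two: 12-hour incubation at 37 deg C. Step three: pin 23 nL compound, incubate 24 hr. Step four: add luciferase reagent, read luminescence 12 min later.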
GLP1R ag – qHTS of GLP-1 Receptor Agonists; Glucagon-like peptide 1 receptor (Homo sapiens), P43220; HEK293 GLP-1R CRE-luciferase, luminescence, 4-6 h; cells express a hypersensitive GLP-1R form; Potency, µM (series often up to 45.6 µM), inactives show at the highest dose activation, hits mostly activators; 380,000 compounds, 0.007% hits; further: % of control where 0% means no effect
GLP-1R inv ag – qHTS of GLP-1 Receptor Inverse Agonists (Inhibition Mode); Glucagon-like peptide 1 receptor (Homo sapiens), P43220; HEK293 GLP-1R CRE-luciferase, luminescence, 24 h; GLP-1R form is constitutively active; Potency, µM (titrated, usually from 38.3 µM), without a hit: at the highest dose activity change, negative = inhibition, hits mostly inhibitors; 410,000 compounds, 1.6% hits; AID 624417, 2012; further: on the % scale 0 is the no-effect control and ±100 the full control effect; nearly all actives have a fitted effect of over 55% in size
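Seeding at 200 cells/uL, 12 h culture, 24 hr compound treatment, then luciferase reagent and a luminescence read; cells are HEK293 stably expressing a constitutively active GLP-1R plus cAMP-responsive luciferase.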
RORg inh – qHTS for inhibitors of ROR gamma transcriptional activity | Nuclear receptor ROR-gamma (Mus musculus), P51450 | Drosophila S2 Gal4-RORgamma UAS-luciferase reporter, 20 h | Potency, µM (doses to about 53.6 µM), for inactives: at the top dose activity change, negative = inhibition, most hits filed as inhibitors | 310,000 compounds, 5.4% hits; further: on the % scale 0 is the no-effect control and ±100 the full control effect; nearly all actives have a fitted effect of over 60% in size
Target sequence (P51450 whole entry, looked up, the tested form may be a part): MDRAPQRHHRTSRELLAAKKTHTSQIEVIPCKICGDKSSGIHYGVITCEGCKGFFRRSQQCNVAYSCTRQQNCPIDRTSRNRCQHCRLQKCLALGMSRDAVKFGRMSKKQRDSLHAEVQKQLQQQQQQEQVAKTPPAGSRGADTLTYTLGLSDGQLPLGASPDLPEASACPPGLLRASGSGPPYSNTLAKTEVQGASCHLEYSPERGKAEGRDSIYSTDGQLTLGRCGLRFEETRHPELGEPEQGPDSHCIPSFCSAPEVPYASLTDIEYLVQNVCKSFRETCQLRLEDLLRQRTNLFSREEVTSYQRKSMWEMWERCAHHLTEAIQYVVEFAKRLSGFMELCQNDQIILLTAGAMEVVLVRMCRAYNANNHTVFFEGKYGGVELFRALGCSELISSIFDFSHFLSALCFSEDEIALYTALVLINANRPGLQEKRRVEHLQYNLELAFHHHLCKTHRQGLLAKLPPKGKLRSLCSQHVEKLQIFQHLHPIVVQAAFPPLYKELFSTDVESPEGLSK
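Stable Schneider cell line, Gal4 DNA-binding domain fused to ROR gamma, UAS-luciferase. Cmpd 1 hr RT → CuSO4 700 uM final → 20 hr RT → luciferase reagent 10 min → luminescence.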
* hit, by the source's call; i = inactive; ? = inconclusive; . = not tested or not shown; [ ] = another dose, or the depositor's remark. The call rests on the fitted dose curve; in most records, active means well fitted curve in the direction sought with a large enough effect; inconclusive means small, poorly fitted or top-dose-only effect, or another doubt; inactive means no such curve, though single readings can be large; an effect the other way counts as inactive or inconclusive. Potency means the concentration at half of the fitted maximal effect.

SMILES	Gal4-VP16 FLuc	HEK293 tox	GLP1R ag	GLP-1R inv ag	RORg inh
CC(C)(C)c1cc(=O)n(-c2ccccc2)[nH]1	-14%	-29%	-3%	-20%	9%
NCCCCCCCCCCNCCCN	10%	.	.	.	-5%
Clc1ccc(/C=C/c2nc3ccccc3[nH]2)cc1	7.1µM*	-31%	-22%	?	4.5µM*
CCOc1cc(/C=N/NC(=O)c2cccc([N+](=O)[O-])c2)ccc1OS(=O)(=O)c1ccccc1	14µM*	-8%	0%	-23%	7.9µM*
Cc1cc(C)c2c(NC(=O)CCl)nn(C)c2n1	?	?	-4%	?	-21%
CCCn1c(=S)[nH]c2cc(OC)c(OC)cc2c1=O	7.9µM*	1%	8%	20%	3.2µM*
Cc1ccc(CNC(=O)c2cc(-c3ccccc3C)nn2CC2CC(c3cccnc3)=NO2)cc1 (stereo not given)	.	0%	-1%	16%	.
CCc1cc(SC#N)cc(CC)c1NC(=O)CCl	20µM*	-6%	-12%	?	?
CC(C)(C)c1ccc(NC(=S)NCc2cccs2)cc1	10µM*	?	-3%	?	7.1µM*
CCOc1cc(-c2nc3ccccn3c2NCC2CCCO2)ccc1O (stereo not given)	?	13%	4%	2%	13%
COc1ccc(C)cc1NC(=O)c1cnc2ccc(C)cn2c1=O	.	15%	.	2%	.
Cc1ccccc1-n1c(=S)[nH]c2nc3c(cc2c1=O)COC(C)(C)C3	11µM*	4%	-1%	-21%	5µM*
CCn1c(=O)cc(OCC(=O)N(C)c2ccc(OC)cc2)c2ccccc21	.	-2%	1%	-43%	.
CCn1c(CCCc2ccc(OC)c(C)c2)n[nH]c1=S	?	?	0%	?	2.2µM*
CCOc1ccc(-c2nnc(SCC(=O)NCCc3ccccc3)nc2-c2ccc(OCC)cc2)cc1	.	-1%	.	-4%	.
O=C(N/N=C/c1ccc[nH]1)c1ccncc1	?	1%	3%	0%	20µM*
Cc1ccc(C(=O)Nc2ccccc2C(=O)O)cc1S(=O)(=O)N1CCCCCC1	.	-5%	.	6%	.
Cc1cccc(NC(=S)Nn2cnnc2)c1C	?	9%	2%	10%	?
COc1ccc(CCn2c(=O)c3ccccc3n(CC(=O)Nc3cccc(C)c3)c2=O)cc1OC	.	-2%	-2%	-3%	.
COc1ccc(C2C(C(=O)Nc3ccccc3)=C(C)Nc3nc(-c4ccccc4)nn32)cc1OC (stereo not given)	.	-21%	.	?	.
Cc1cc(Nc2ccc(Br)cc2F)n2nc(C)nc2n1	7.9µM*	-3%	1%	-15%	3.2µM*
Cc1nc(NCc2ccccc2)c2nc(-c3ccccc3)n(CCN3CCOCC3)c2n1	2%	.	.	.	-14%
CC1(C)CC(=O)C=C(NC2=CC3OC(c4ccccc4)OCC3OC2=O)C1 (stereo not given)	11µM*	?	-55%	?	?
Cc1ccc(-c2nn(-c3ccccc3)cc2C2SCC(=O)N2Cc2ccccc2)o1 (stereo not given)	?	6%	11%	11µM*	11µM*
CC(C)(C)c1ccc(NC(=O)NC2CCCc3ccccc32)cc1 (stereo not given)	-1%	-15%	6%	3.2µM*	29%
SMILES	Gal4-VP16 FLuc	HEK293 tox	GLP1R ag	GLP-1R inv ag	RORg inh
O=C(NCCCN1CCCCC1)c1cc(Sc2ccc(Cl)cc2)nc2ccccc12	.	-18%	.	0%	.
S=c1[nH]nc(Cc2c[nH]c3ccccc23)o1	-13%	-16%	-1%	3%	-7%
NS(=O)(=O)c1ccc(NC(=S)N2CCN(c3ccc(Cl)c(Cl)c3)CC2)cc1	?	-7%	-11%	-25%	?
CN(C(=O)Cc1ccccc1OC(=O)c1ccccc1)c1ccccc1I	-5%	.	.	.	-10%
O=C(NCc1ccco1)c1cc2ccc(O)cc2oc1=O	10µM*	i	-6%	358%	10µM*
COc1ccc(N/C=C/C(=O)c2ccccc2)cc1	10µM*	-6%	0%	?	7.9µM*
COc1ccc(-c2nc(-c3ccccn3)ncc2S(C)(=O)=O)cc1	8%	6%	5%	23%	-21%
CCCc1cc(=O)[nH]c(SCc2nc(-c3ccc(OCC)cc3)no2)n1	.	5%	.	-3%	.
CC1CN(C(=S)NC(=O)c2ccccc2)CC(C)O1 (stereo not given)	3.2µM*	?	-1%	9%	3.5µM*
CCOc1ccc(C(=O)N/N=C/c2cc(Cl)ccc2[N+](=O)[O-])cc1	5.6µM*	0%	4%	15%	?
CCOc1cccc(C(=O)NC(=S)Nc2ccc(N3CCCC3)cc2)c1	6.3µM*	65%	-7%	4%	2.2µM*
COc1cccc(/C=N/n2c(C3CCCCC3)n[nH]c2=S)c1OC	7.1µM*	-30%	13%	?	3.2µM*
COCC(=O)Nc1nc2n(n1)C(c1ccccc1)CC(c1ccc(OC)cc1)N2 (stereo not given)	0%	462%	2%	58%	-4%
O=C1CCCc2ccccc2N1Cc1c(Cl)cccc1Cl	?	9%	-15%	?	1.8µM*
CCOC(=O)C1(Cc2cccc(OC)c2)CCN(Cc2ccccc2OC)CC1	-6%	-4%	12%	?	-21%
Nc1nc(SCc2ccc(Cl)cc2)ns1	7.1µM*	-2%	-2%	0%	-35%
COc1ccc(-c2noc(CCCC(=O)NC3CCCCC3)n2)cc1	16µM*	0%	10%	?	79%
Cc1ccc(/C=C2\SC(=S)N(CC(=O)Nc3cccnc3)C2=O)cc1	-4%	-1%	0%	19%	9%
Cc1ccc(C)c(OCCC(=O)N2CCN(S(=O)(=O)c3cc(C)ccc3C)CC2)c1	.	-10%	11%	11µM*	.
CC(=O)NC12CC3CC(C1)CC(C(=O)OCC(=O)c1ccc4c(c1)OCCO4)(C3)C2	?	-19%	-25%	1%	14µM*
CCN(CC)C(=O)CSc1nc2c(c(=O)n(C)c(=O)n2C)n1Cc1ccccc1	.	7%	.	0%	.
CN(C)c1ccc(-c2nccc(NCc3cccs3)n2)cc1	-36%	.	.	.	-42%
CC(NC(CCc1ccccc1)C(=O)O)C(=O)N1CCCC1C(=O)O (stereo not given)	.	.	-1%	.	.
Cc1c(C(=O)NCc2ccc(F)cc2)oc2ccc(S(=O)(=O)N3CCCCC3)cc12	.	3%	.	10µM*	.
Cc1cc(N/N=C/c2ccc3c(c2)OCO3)nc2ccccc12	-11%	-22%	8%	?	13µM*
COCCC1CCCCN1C(=O)c1cc(COc2ccc(-n3cncn3)cc2)on1 (stereo not given)	8.9µM*	-11%	6%	-22%	0%

High-throughput results as filed in PubChem BioAssay.
